{"source": "PubChem BioAssay AID1259343", "about": "(VanderVen Lab, College of Veterinary Medicine, Cornell …, 2017)", "note": "Hit rate of the full screen: of about 6,200 compounds, about 2,900 (47%) were called active. The set was probably picked from earlier hits. The list shows a part of the results. A number with no mark means an inactive call. Rule as the data show it: active = inhibition above about 50%; inactive = the rest."}
{"assay": "Mycobacterium tuberculosis growth inhibition, primary screen (AID 1259343)", "settings": "inhibition: at 10 µM, stronger effect = higher value; outcome: 10 uM"}
{"smiles": "O=C(COc1ccccc1F)Nc1ccc2c(c1)OC(F)(F)O2", "inhibition": "21.4%"}
{"smiles": "O=C(CN1CCc2ccccc21)NC(=O)NCc1ccccc1", "inhibition": "20.7%"}
{"smiles": "O=C(Oc1ccc2ccccc2c1)c1cccs1", "inhibition": "86.7% (active)"}
{"smiles": "Clc1ccccc1-c1nnc(-c2ccc3c(c2)OCO3)o1", "inhibition": "72.5% (active)"}
{"smiles": "Cc1ccc(-c2nc(SCc3ncc(C(C)C)o3)n[nH]2)cc1", "inhibition": "11.4%"}
{"smiles": "Oc1ccc(-c2nc3c4cnn(-c5ccccc5Cl)c4ncn3n2)cc1", "inhibition": "44.1%"}
{"smiles": "COc1cccc(-c2cnnc(NCc3ccccc3OC)n2)c1", "inhibition": "21.6%"}
{"smiles": "Cc1ccn2c(=O)nc(SCc3ccc(Cl)c(Cl)c3)nc2c1", "inhibition": "59% (active)"}
{"smiles": "CSc1ncc(Cl)c(C(=O)C(C#N)c2nc3ccc(Br)cc3c(=O)[nH]2)n1", "note": "(centres undefined)", "inhibition": "15.1%"}
{"smiles": "Nc1ccc2scnc2c1", "inhibition": "94.5% (active)"}
{"smiles": "COc1ccc(Cc2[nH]n3c(=O)cc(C)nc3c2-c2ccccc2)cc1", "inhibition": "37.9%"}
{"smiles": "O=C1C(c2ccccc2)C=Nc2c(-c3ccccc3)cnn21", "note": "(centres undefined)", "inhibition": "-23.2%"}
{"smiles": "COc1cccc(C(=O)Oc2ccc(C(=O)COC(=O)C3CC(=O)N(C4CCCCC4)C3)cc2)c1", "note": "(centres undefined)", "inhibition": "-11.2%"}
{"smiles": "COC(=O)C1=C(OC)C(=O)OC12C=CC(=O)C=C2", "inhibition": "-11.4%"}
{"smiles": "CCOc1ccccc1C(=O)Nc1cc(C)nn1-c1nc(C)cc(=O)[nH]1", "inhibition": "101% (active)"}
{"smiles": "O=c1c2ccccc2ncn1CCCCSc1ccccc1", "inhibition": "89.1% (active)"}
{"smiles": "Cc1c(C(=O)NCc2ccco2)c(C2CC2)nn1-c1ccc(Cl)c(Cl)c1", "inhibition": "91% (active)"}
{"smiles": "CN(c1ccc(C(N)=O)nn1)C1CCc2ccccc2C1", "note": "(centres undefined)", "inhibition": "60.2% (active)"}
{"smiles": "O=[N+]([O-])c1ncc[nH]1", "inhibition": "43.1%"}
{"smiles": "CC(C)CN1C(=O)C(=Cc2c(N3CCN(CCO)CC3)nc3ccccn3c2=O)SC1=S", "inhibition": "7.51%"}
{"smiles": "Cc1ccc2nc(-c3ccccn3)c(NC(C)(C)CC(C)(C)C)n2c1", "inhibition": "101% (active)"}
{"smiles": "Cc1ccnc(Nc2ccc(NCCNC(=O)Nc3cccc(Cl)c3C)nn2)c1", "inhibition": "36.1%"}
{"smiles": "N#Cc1ccc(CSc2ncccn2)cc1", "inhibition": "-28.1%"}
{"smiles": "CCN1C(=Cc2ccc3cc(C)ccc3[n+]2CC)Sc2ccccc21", "inhibition": "56.1% (active)"}
{"smiles": "CC(NC(=O)c1cc(C2CC2)on1)c1cc(Cl)ccc1Cl", "note": "(centres undefined)", "inhibition": "56.5% (active)"}
{"smiles": "O=S(=O)(NCc1ccc(N2CCCC2)cc1)c1cccc(Br)c1", "inhibition": "28.5%"}
{"smiles": "COc1ccc2nc(C(=O)NCC(C)c3ccccc3)ccc2c1", "note": "(centres undefined)", "inhibition": "52.4% (active)"}
{"smiles": "Cc1cccc(CN2CCN(Cc3ccc(Cl)c(F)c3)CC2=O)c1", "inhibition": "6.7%"}
{"smiles": "CCOC(=O)c1nn(-c2ccc(C)cc2)c(=O)c2c(N)scc12", "inhibition": "60.8% (active)"}
{"smiles": "CSc1nnc(SCc2cc(C)no2)s1", "inhibition": "27.2%"}
{"smiles": "O=C1/C(=C\\c2ccc(O)c(Cl)c2)CS(=O)(=O)C/C1=C/c1ccc(O)c(Cl)c1", "inhibition": "-0.82%"}
{"smiles": "O=C(C=Cc1ccco1)NCc1ccc(F)cc1", "inhibition": "72.3% (active)"}
{"smiles": "CN(c1cccc(O)c1)S(=O)(=O)c1cc(Cl)sc1Cl", "inhibition": "-2.74%"}
{"smiles": "Fc1cc(NCc2ccccc2)nc(NCc2ccccc2)n1", "inhibition": "13.7%"}
{"smiles": "Cc1cc(NC(=O)C2CCC2)n(-c2ccc(C(F)(F)F)cn2)n1", "inhibition": "79.6% (active)"}
{"smiles": "Cc1ccc(C(=O)N2CCCC(C(=O)c3cccc4ccccc34)C2)s1", "note": "(centres undefined)", "inhibition": "11.3%"}
{"smiles": "CC(C)CNC(=O)CSc1n[nH]c(/C=C/c2ccc(F)cc2)n1", "inhibition": "87% (active)"}
{"smiles": "COc1cc(C(=O)NS(=O)(=O)c2ccc(Cl)cc2)ccc1OC(C)C", "inhibition": "28.1%"}
{"smiles": "CC(=O)c1cccc(CN2CCC(C(=O)Nc3ccc(-c4cccc(C)c4)cc3)CC2)c1", "inhibition": "86.5% (active)"}
{"smiles": "O=C(NS(=O)(=O)CCc1ccccc1)c1cccs1", "inhibition": "57% (active)"}
{"smiles": "CN(C)c1ccc(NC(=O)C2C[C@H]2c2ccccc2)cc1C(=O)NC1CCCCC1", "note": "(some centres undefined)", "inhibition": "20%"}
{"smiles": "Cc1nn(-c2ccccc2)c2[nH]c(=O)c(C#N)c(-c3cccs3)c12", "inhibition": "64.4% (active)"}
{"smiles": "OCn1nc(-c2ccc(Cl)cc2Cl)oc1=S", "inhibition": "75.9% (active)"}
{"smiles": "CC(C)(C#N)C(=O)Nc1cc(-c2ccccc2F)no1", "inhibition": "88.7% (active)"}
{"smiles": "O=c1[nH]c2sc3c(c2c2ncnn12)CCCC3", "inhibition": "-17.8%"}
{"smiles": "O=C(NCCc1ccc(Cl)s1)Nc1ccccn1", "inhibition": "35.1%"}
{"smiles": "Cc1ccc(C(O)c2ncc(-c3ccc(C(F)(F)F)cc3)[nH]2)cc1F", "note": "(centres undefined)", "inhibition": "61.8% (active)"}
{"smiles": "Oc1ccc(Br)cc1C=Nn1cc(-c2ccccc2)[nH]c1=S", "inhibition": "25.5%"}
{"smiles": "Cn1c(=O)c2c(ncn2CCOC(=O)c2cc(=O)[nH]c3ccccc23)n(C)c1=O", "inhibition": "-7.86%"}
{"smiles": "CC(C)CSc1nnc(C2CCCCC2)o1", "inhibition": "-1.92%"}
{"smiles": "CNc1snc(C)c1C(=O)NCc1ccc2c(c1)CCC2", "inhibition": "39.8%"}
{"smiles": "C=C(Br)Cn1c(-c2cccs2)nc2ccccc21", "inhibition": "4.18%"}
{"smiles": "OC1(C2(O)CC(c3ccccc3)NO2)CCCCC1", "note": "(centres undefined)", "inhibition": "27.1%"}
{"smiles": "C=CCOc1cccc(C2c3c(oc4ccc(C)cc4c3=O)C(=O)N2c2nccs2)c1", "note": "(centres undefined)", "inhibition": "1.57%"}
{"smiles": "O=C(COc1ccc2oc3c(c2c1)CCCC3)NCc1cccnc1", "inhibition": "-6.78%"}
{"smiles": "CN(C1CCCCC1)S(=O)(=O)NCC1Cc2ccccc2O1", "note": "(centres undefined)", "inhibition": "-12.8%"}
{"smiles": "O=S(=O)(NN=C1c2ccccc2-c2ccccc21)c1ccccc1", "inhibition": "-15.8%"}
{"smiles": "Brc1ccc(Cc2nnnn2CCn2cccn2)cc1", "inhibition": "25.9%"}
{"smiles": "Cc1cc(-c2csc(NC3CCCC3)n2)c(C)n1CC1CCCO1", "note": "(centres undefined)", "inhibition": "23.4%"}
{"smiles": "CC(=NNC(=S)NC(C)C)c1ccc2c(c1)OCCO2", "inhibition": "88.1% (active)"}
{"smiles": "O=S(=O)(NCCC1=CCCCC1)c1cccc2nonc12", "inhibition": "-1.1%"}
{"smiles": "COCCc1noc(C2CC2c2ccc(C)s2)n1", "note": "(centres undefined)", "inhibition": "90.7% (active)"}
{"smiles": "CC(C)OC(=O)c1ccc(COc2ccc(C(C)(C)C)cc2)o1", "inhibition": "75.8% (active)"}
{"smiles": "CCCC(CCC)C(=O)Nc1cc(-c2cccs2)nn1-c1nc(C)cc(=O)[nH]1", "inhibition": "99% (active)"}
{"smiles": "CC1(C)C2CC=C(C=NNC(=O)NC3CCCCC3)C1C2", "note": "(centres undefined)", "inhibition": "-4.24%"}
{"smiles": "CN=c1scc(-c2ccc(F)cc2)n1N=Cc1ccccc1Br", "inhibition": "-41.8%"}
{"smiles": "O=C1c2ccccc2-c2nc3nonc3nc21", "inhibition": "103% (active)"}
{"smiles": "O=C(Nc1ccc(-n2cccc2)cc1)C1=COC2=NC(=O)N(Cc3ccccc3)CCN12", "inhibition": "84.6% (active)"}
{"smiles": "CC(C)CCOc1ncnc2c1sc1nc3c(cc12)COC(C)(C)C3", "inhibition": "63.6% (active)"}
{"smiles": "CC(c1cccs1)N(C)C(=O)COc1ccc(F)cc1", "note": "(centres undefined)", "inhibition": "59.8% (active)"}
{"smiles": "N#Cc1ccc(S(=O)(=O)N2CCC(Cc3ccc(F)cc3)CC2)cc1", "inhibition": "60.9% (active)"}
{"smiles": "CN(Cc1nc2scc(-c3ccco3)c2c(=O)[nH]1)C1CCCCC1", "inhibition": "-6.13%"}
{"smiles": "CCOc1ccc(CCN=C=S)cc1OCC", "inhibition": "97.5% (active)"}
{"smiles": "Nc1cc(F)c(N2CC3CCC2C3)cc1C(=O)O", "note": "(centres undefined)", "inhibition": "36.3%"}
{"smiles": "O=C1NC(=S)SC1=Cc1ccccc1OCc1ccccc1", "inhibition": "102% (active)"}
{"smiles": "CC(C)c1ccc(-c2nnc(N)s2)cc1", "inhibition": "72.1% (active)"}
{"smiles": "Nc1ncc(Cc2cc(Cl)ccc2Cl)s1", "inhibition": "-17.2%"}
{"smiles": "Cn1nnnc1SCc1nc(-c2cccc(C(F)(F)F)c2)no1", "inhibition": "-6.38%"}
{"smiles": "O=C(CC1CC2CCC1C2)N1CCN(c2ccccc2O)CC1", "note": "(centres undefined)", "inhibition": "85.9% (active)"}
{"smiles": "O=C(COC(=O)c1n[nH]c(=O)c2ccccc12)Nc1ccc2c(c1)CCC2", "inhibition": "37.8%"}
{"smiles": "CCc1ccc(NC(=O)N2CCN(c3nc(-c4ccc(Cl)cc4)nc(C)c3C)CC2)cc1", "inhibition": "28.1%"}
{"smiles": "Cc1cc2oc(NC(=O)c3ccc(=O)n(C)c3)nc2c(C)c1Cl", "inhibition": "-2.23%"}
{"smiles": "CC(C)C1Oc2ccccc2C2CC(c3ccccc3)=NN21", "note": "(centres undefined)", "inhibition": "63.4% (active)"}
{"smiles": "O=C(C[P+](c1ccccc1)(c1ccccc1)c1ccccc1)C12CC3CC(CC(C3)C1)C2", "inhibition": "95.7% (active)"}
{"smiles": "Cc1occc1C(=O)Nc1cc(Cl)ccc1C(=O)O", "inhibition": "62.5% (active)"}
{"smiles": "COc1ccc(NC(=O)N2CCCC(C(=O)c3sccc3C)C2)cc1OC", "note": "(centres undefined)", "inhibition": "23.7%"}
{"smiles": "Cc1ccc(COc2ccc(/C=N\\NC(=O)CN3CCCCC3)cc2)cc1", "inhibition": "83.3% (active)"}
{"smiles": "CC1CCc2c(sc3nc(CN(Cc4ccccc4)CC(O)COCc4ccccc4)[nH]c(=O)c23)C1", "note": "(centres undefined)", "inhibition": "17.2%"}
{"smiles": "Oc1ccc2ccccc2c1C=NNc1nnc(-c2ncc[nH]2)c2ccccc12", "inhibition": "99% (active)"}
{"smiles": "CCCc1cc(=O)[nH]c(-n2nc(C)cc2NC(=O)/C=C/c2ccc(OC)c(OC)c2)n1", "inhibition": "102% (active)"}
{"smiles": "Cc1nnc(N2C(=N)S/C(=C\\c3c(-c4ccccc4)n(C)c4ccccc34)C2=O)s1", "inhibition": "23.3%"}
{"smiles": "CC(C)(CNC(=O)C1Cc2cc(F)ccc2O1)C1CCCCO1", "note": "(centres undefined)", "inhibition": "14.4%"}
{"smiles": "CN=c1scc(-c2cccc(Br)c2)n1N=Cc1ccccc1F", "inhibition": "-6.53%"}
{"smiles": "CCCCc1ccc(NC(=O)CCS(=O)(=O)c2ccc(Cl)cc2)cc1", "inhibition": "-52.4%"}
{"smiles": "Cc1cccc(CN2CCC(C(=O)Nc3cccc(-c4cccc(F)c4)c3)CC2)n1", "inhibition": "76.4% (active)"}
{"smiles": "CCOC(=O)C(C#N)=CNc1nc2c(s1)CC(C)CC2", "note": "(centres undefined)", "inhibition": "23.7%"}
{"smiles": "CC(C)c1csc(CN2CCC(C(=O)Nc3cccc(-c4ccco4)c3)CC2)n1", "inhibition": "inactive"}
{"smiles": "CN(C1CCCCC1)S(=O)(=O)c1ccc(Br)cc1Cl", "inhibition": "-4.67%"}
{"smiles": "Cc1cc(C)n(-c2cccc(CN(C)Cc3nc(-c4ccc5c(c4)OCO5)no3)c2)n1", "inhibition": "45.7%"}
{"smiles": "CC1CC1C(=O)Nc1ccccc1N1CCc2ccccc2C1", "note": "(centres undefined)", "inhibition": "81.4% (active)"}
{"smiles": "COc1ccc(-c2cc(C(F)(F)F)nc(S(C)(=O)=O)n2)cc1", "inhibition": "101% (active)"}
{"smiles": "COc1ccc(Cc2nc(-c3ccc(Br)cc3)no2)cc1", "inhibition": "-10.8%"}
{"smiles": "ON=Cc1cccc(OCc2ccccc2)c1", "inhibition": "-7.21%"}
{"smiles": "O=C(C1=C(O)C(=O)N(c2ncccn2)C1c1ccc(Cl)c(Cl)c1)c1ccco1", "note": "(centres undefined)", "inhibition": "-2.77%"}
